# In the library only some 9.4% were active in any assay of this set; here they are far more common.
# Rab9 prom act: activators of Rab9 promoter | Huh7 Rab9 promoter-luciferase reporter, luminescence, 24 h | Potency, µM (highest dose often 9.22 µM), for the others: at the highest dose activation, negative = inhibition, usual class: activators | 320,000 tested, 2.8% active | AID 485297; further: % of control where 0% means no effect; nearly all actives have a fitted effect of over 60% in size
#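 Measured in stably transfected Huh7 cells bearing a Rab9 promoter–luciferase construct: 24 h compound treatment at 37 °C, followed by luminescence detection.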
# SMN2 splice enh: increases expression of the SMN2 splice variant. 210,000 tested, 2.8% active. HEK293 SMN2-luciferase splicing reporter, luminescence, 30-36 h. Potency, µM (doses to about 46.1 µM), without a hit: top-dose activity change, positive = activation, actives largely listed as activators; further: % of control where 0% means no effect; nearly all actives have a fitted effect of over 55% in size
#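 qHTS luciferase splicing reporter: luminescence rises when SMN2 exon 7 is included in transfected HEK293 cells. Compound exposure lasted 30-36 h at 37C, with 4.5 mM final sodium butyrate as control, followed by a ONE-Glo read.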
# ELG1 repair inh: ELG1-dependent DNA repair inhibition. HEK293T ELG1-luciferase reporter, luminescence, 16 h; DNA damage induced by 5-fluorouridine. Potency, µM (doses to about 46.1 µM), without a hit: at the highest dose activity change, negative = inhibition, usual class: inhibitors. 330,000 tested, 2.3% active. AID 504467; further: on the % scale 0 is the no-effect control and ±100 the full control effect; nearly all actives have a fitted effect of over 55% in size
#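 Cells (2,000 per well) received 5-fluorouridine plus test compound or DMSO and were incubated 16 hr at 37 °C, 5% CO2. Luciferase activity was read by luminescence 30 min after ONE-Glo addition; signal suppression marked inhibition of damage-induced ELG1 function.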
# NPC1 promoter act: NPC1 promoter activation; Huh7 NPC1 promoter luciferase reporter, 24 h; Potency, µM (titrated, usually from 9.22 µM), for inactives: at the highest dose activation, most hits filed as activators; 320,000 tested, 2.4% active; further: % of control where 0% means no effect; nearly all actives have a fitted effect of over 60% in size
#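 Compounds in DMSO were transferred onto Huh7 NPC1-luciferase reporter cells pre-incubated 2 h; after 24 h at 37 °C, Amplite reagent was dispensed and luminescence recorded 10 min later.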
# ELG1 genotox: genotoxicity induction in ELG1-luciferase HEK293T cells | HEK293T ELG1-luciferase reporter, luminescence, 16 h | Potency, µM (top dose mostly 46 µM), without a hit: at the top dose activity change, positive = activation, most hits filed as activators | 330,000 tested, 1.3% active | AID 504466; further: % of control where 0% means no effect; nearly all actives have a fitted effect of over 60% in size
#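 Quantitative HTS format in 1536-well plates. HEK293T ELG1-luciferase reporter cells receive test compound and are incubated 16 hr at 37 °C, 5% CO2; ONE-Glo added, 30 min room temperature, then luminescence read.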
# FLuc counter: counter-screen for miR-21 project: firefly luciferase inhibitors or activators. P08659. purified FLuc, Km substrates, luminescence inhibition. Potency, µM (titrated, usually from 57.5 µM), inactives show top-dose activity change, negative = inhibition, hits mostly inhibitors. 360,000 tested, 6.9% active;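 further: plate controls were vehicle for no effect and reference inhibitor for full effect; nearly all actives have a fitted effect of over 55% in size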
# Target sequence (P08659 whole entry, looked up): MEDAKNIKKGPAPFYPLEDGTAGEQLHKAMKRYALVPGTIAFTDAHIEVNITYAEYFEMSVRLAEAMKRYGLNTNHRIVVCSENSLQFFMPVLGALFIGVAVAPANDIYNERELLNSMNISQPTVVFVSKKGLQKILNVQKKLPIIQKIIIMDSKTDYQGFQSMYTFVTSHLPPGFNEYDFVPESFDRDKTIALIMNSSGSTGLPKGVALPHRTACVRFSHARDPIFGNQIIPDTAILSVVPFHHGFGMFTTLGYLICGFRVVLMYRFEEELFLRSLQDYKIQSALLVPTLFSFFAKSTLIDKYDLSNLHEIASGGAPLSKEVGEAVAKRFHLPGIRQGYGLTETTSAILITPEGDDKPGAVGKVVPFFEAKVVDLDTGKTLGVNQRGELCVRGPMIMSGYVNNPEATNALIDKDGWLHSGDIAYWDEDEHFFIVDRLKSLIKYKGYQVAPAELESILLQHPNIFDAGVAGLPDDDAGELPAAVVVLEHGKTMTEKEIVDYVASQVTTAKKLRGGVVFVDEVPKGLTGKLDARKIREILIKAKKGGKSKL
#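 Biochemical qHTS of compounds, final roughly 60 µM downward over six points, against 10 nM purified firefly luciferase using Km concentrations of substrates (10 uM D-luciferin, 10 uM ATP) in Tris acetate pH 7.5 buffer; luminescence output.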
# Active calls of the source: *; ? = inconclusive; . = no result shown; [ ] = another dose, or the depositor's remark. The call rests on the fitted dose curve; in most records, active means well fitted curve in the direction sought with a large enough effect; inconclusive means small, poorly fitted or top-dose-only effect, or another doubt; inactive means no such curve, though single readings can be large; an effect the other way counts as inactive or inconclusive. Potency means the concentration at half of the fitted maximal effect.
SMILES,Rab9 prom act,SMN2 splice enh,ELG1 repair inh,NPC1 promoter act,ELG1 genotox,FLuc counter
O=C(Nc1ccc(Br)cc1)N1CCCCC1,?,?,?,?,14%,15µM*
CCc1ccc(-c2cn3nc(C)c(C)nc3n2)cc1,?,-18%,-1%,0.089µM*,0%,0.38µM*
Cn1c(Cl)cnc1C1CC(=O)c2cc(Cl)ccc2O1 (centres undefined),-23%,-10%,0%,-20%,-48%,0%
CCCCOc1ccc(CSc2n[nH]c(C)n2)cc1,?,18µM*,?,?,21µM*,?
c1ccc(Oc2cc(-c3ccccc3)ncn2)cc1,?,?,?,?,?,15µM*
COc1ccc(OC)c2c1C(=O)c1ccccc1C2=O,-6%,-10%,1%,1%,-2%,4%
COc1ccc(C2=NCC(CSc3nnc(-c4ccc5c(c4)OCO5)o3)S2)cc1 (centres undefined),?,-22%,?,0%,-1%,9.5µM*
CCc1ccccc1NC(=O)Nc1nnc(N2CCCC2)s1,.,.,.,.,.,-9%
O=C(NC(Cc1c[nH]c2ccccc12)C(=O)N/N=C/c1cccnc1)c1cccs1 (centres undefined),9%,25µM*,?,2%,-7%,0%
COc1cccc(/C=C/C(=O)c2c(O)cc(C)oc2=O)c1O,-34%,-45%,?,-1%,?,?
O=C(CCn1cccn1)Nc1ccc2c(c1)OCCO2,5%,.,?,5%,?,?
Cn1cccc1C(=O)OCc1nc2ccccc2c(=O)[nH]1,.,.,?,.,6%,.
Cc1c(N=C/C=C/c2ccccc2)cnn1C,2%,-10%,?,1%,2%,6.7µM*
CCC(C)NC(=O)c1sc2nc3n(c(=O)c2c1C)CCC3 (centres undefined),.,.,.,.,.,0%
CN1CCN(C(=O)c2cnn(-c3cccc(Cl)c3)c2C2CCN(C(=O)OC(C)(C)C)CC2)CC1,.,.,.,.,.,5%
CCCC(C)C(=O)Nc1ccc(C(N)=O)cc1 (centres undefined),-3%,17%,15%,-3%,3%,5%
CC1CCC(NC(=O)c2cc3ccccc3cc2O)CC1 (centres undefined),2.2µM*,.,?,?,13%,5.4µM*
CCc1ccc2c(c1)C(c1ccc(N3CCOCC3)cc1)=NNC(c1ccncc1)=N2,0%,-4%,-6%,-10%,15%,2%
O=C(Nc1nnc(-c2ccccc2F)s1)C1CCCO1 (centres undefined),2.5µM*,5µM*,?,3.5µM*,?,15µM*
COc1ccc(CCNC(=O)c2ccc(CS(=O)(=O)c3ccc(C)cc3)o2)cc1OC,0%,-73%,16µM*,-2%,-18%,3%
Cc1cccc(C(=O)O)c1C[C@H]1NCC[C@H]2c3ccccc3N[C@@H]12,.,-2%[9.22 µM],.,.,.,.
Cc1ccc(C2=NN=C(NC(=O)C(F)(F)F)SC2)cc1,0.79µM*,.,?,1.4µM*,?,17µM*
COc1ccc(-c2nc(-c3ccncc3)no2)cc1,0.56µM*,.,?,0.5µM*,?,2.1µM*
Cn1c(=N)n(CC(=O)c2ccc(Cl)c(Cl)c2)c2ccccc21,?,.,?,?,?,0.38µM*
Cc1nnc(NC(=O)C(=O)c2cc(C)n(-c3ccc(C)c(C)c3)c2C)s1,.,.,.,.,.,-7%
SMILES,Rab9 prom act,SMN2 splice enh,ELG1 repair inh,NPC1 promoter act,ELG1 genotox,FLuc counter
O=S(=O)(N/N=C\C=C\c1ccccc1)c1ccc(Br)cc1,0%,13%,-24%,-3%,0%,0%
COc1ccc(/C=N/Nc2cc(C)nc3ccc(Br)cc23)cc1,-4%[1.84 µM],.,?,0%,-6%,21µM*
COCC(=O)Nc1c(C(=O)Nc2ccc(C)cc2)oc2ccccc12,.,7.9µM*,.,.,.,-8%
CCOc1ccc(CCNC(=O)c2cc3c(-c4ccccc4F)nn(C)c3s2)cc1OCC,.,-49%,.,.,.,-10%
O=C(CSc1nnc(-c2ccco2)n1Cc1ccccc1)NC(=O)NCc1ccccc1,1%,-5%,18µM*,6%,-8%,1%
Cc1ccc(CNC(=O)C2CCN(S(=O)(=O)c3ccc4[nH]c(=O)ccc4c3)CC2)cc1,.,.,.,.,.,-4%
O=C(Nc1ccc(-c2nc3ccccc3s2)cc1)C1=COCCO1,0.4µM*,-27%,?,0.089µM*,0.26µM*,0.11µM*
COc1ccc(OCC(=O)Nc2nc3c(s2)CCCC3)cc1,6%,.,18%,11%,2%,?
COc1ccc(NC(=O)c2c(NC(=O)C(F)(F)F)sc3c2CCCCC3)cc1,.,-56%,.,.,.,13µM*
CCOc1ccc(OCC)c(NC(=O)c2cc(S(=O)(=O)N3CCc4ccccc43)cn2C)c1,.,.,.,.,.,0%
CC(=O)Nc1ccc(NC(=O)CSc2nccn2Cc2ccco2)cc1,27%,.,10%,10%,10%,?
COc1c(OC(C)=O)ccc(/C=C/c2ccc3cccc(OCc4ccccc4)c3n2)c1[N+](=O)[O-],?,-95%[1.84 µM],?,?,-4%,1.5µM*
FC(F)(F)c1cccc(N2CCc3cn[nH]c32)c1,-1%,-14%,?,10%,14%,24µM*
C(=C\c1nc(-c2cccnc2)no1)/c1ccccc1,?,.,?,28%,9%,4.8µM*
Nc1nc(Nc2ccccc2)nc(NCc2ccccc2)c1[N+](=O)[O-],-1%,.,21µM*,-3%,5%,-16%
CCOC(=O)N1CCN(Cc2nc3cc(NC(=O)C(C)C)ccc3n2C(C)C)CC1,.,.,.,.,.,-5%
O=C(NNc1nc2ccccc2s1)Nc1ccc(F)cc1,3.2µM*,.,?,4µM*,?,?
O=C(Nc1ccc2ccccc2n1)c1ccccc1,0.89µM*,.,?,2.2µM*,?,2.4µM*
CC(C)CCn1c(=O)c2sccc2n2c(CCCC(=O)Nc3ccc(C(C)C)cc3)nnc12,.,.,.,.,.,2%
CCS(=O)(=O)n1nc(-c2ccc(Cl)cc2)nc1SCc1ccccc1,?,14µM*,?,29%,17%,15µM*
CCOC(=O)c1c(NC(=O)c2ccoc2C)sc(C(=O)N(C)C)c1C,12%,-7%,7.3µM*,0%,3%,-1%
Cc1ccc(CNc2ccc3c(c2)OCO3)c(C)c1,.,5%,.,.,.,21µM*
c1ccc(OCCSc2nnc3sc4ccccc4n23)cc1,0.32µM*,28%,?,0.35µM*,?,0.43µM*
O=C(NNc1nc2ccccc2s1)Nc1ccc(Cl)c(Cl)c1,-6%,.,?,2%,2%,?
CN1CCN(c2ccc(-c3cccc(NC(=O)COc4ccc(Cl)cc4Cl)c3)nn2)CC1,?,.,?,?,0.65µM*,0.48µM*
